PubChem BioAssay (EPA / NIEHS)
Where “and” joins values, the source holds several entries; their conditions need not be identical. Equal values may be shown once. Results filed as inconclusive are left out. Some structures have more than one record in an assay (separate samples or runs), and their calls can disagree. Calls of active or inactive are those of the source. Rule for the calls: active = hit-call score of the fitted dose curve at least 0.9, where 1 is the maximum; inconclusive = response in the unintended direction; inactive = score below 0.9.

molecular target: Muscarinic acetylcholine receptor M2 (Homo sapiens) (UniProt P08172); assay: NVS_GPCR_hM2: NovaScreen (NVS) G Protein-Coupled Receptor Assay for human Muscarinic, M2 Receptor (AID 2283273)
Sequence (P08172 whole entry, looked up): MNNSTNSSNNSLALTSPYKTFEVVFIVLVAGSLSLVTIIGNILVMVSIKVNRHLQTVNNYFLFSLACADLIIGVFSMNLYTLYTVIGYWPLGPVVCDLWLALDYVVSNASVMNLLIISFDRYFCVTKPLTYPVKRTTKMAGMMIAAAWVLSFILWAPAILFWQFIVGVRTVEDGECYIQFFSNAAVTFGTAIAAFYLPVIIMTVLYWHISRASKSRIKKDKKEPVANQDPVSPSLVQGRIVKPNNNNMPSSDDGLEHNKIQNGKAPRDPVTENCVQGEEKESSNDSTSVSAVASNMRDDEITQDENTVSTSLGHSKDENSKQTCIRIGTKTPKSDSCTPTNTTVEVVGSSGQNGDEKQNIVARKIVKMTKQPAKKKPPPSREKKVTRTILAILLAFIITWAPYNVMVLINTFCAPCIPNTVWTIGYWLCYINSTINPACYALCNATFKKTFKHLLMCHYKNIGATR
Summary of the method: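 CHO membrane prep, radioligand + test compound, 1 h; filtration, scintillation count. Screen 25 uM duplicate → conc. series for actives. Readout: decrease in binding vs DMSO control.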

Row | SMILES | outcome
1 | CNC(=S)S | inactive
2 | COc1ccc(C(c2ccc(OC)cc2)C(Cl)(Cl)Cl)cc1 | inactive
3 | COP(=S)(OC)Oc1nc(Cl)c(Cl)cc1Cl | inactive

molecular target: human Muscarinic, M4 Receptor, CHRM4 (gene 1132) (UniProt P08173); assay: NVS_GPCR_hM4: NovaScreen (NVS) G Protein-Coupled Receptor Assay for human Muscarinic, M4 Receptor (AID 2283274)
Sequence (P08173 whole entry, looked up): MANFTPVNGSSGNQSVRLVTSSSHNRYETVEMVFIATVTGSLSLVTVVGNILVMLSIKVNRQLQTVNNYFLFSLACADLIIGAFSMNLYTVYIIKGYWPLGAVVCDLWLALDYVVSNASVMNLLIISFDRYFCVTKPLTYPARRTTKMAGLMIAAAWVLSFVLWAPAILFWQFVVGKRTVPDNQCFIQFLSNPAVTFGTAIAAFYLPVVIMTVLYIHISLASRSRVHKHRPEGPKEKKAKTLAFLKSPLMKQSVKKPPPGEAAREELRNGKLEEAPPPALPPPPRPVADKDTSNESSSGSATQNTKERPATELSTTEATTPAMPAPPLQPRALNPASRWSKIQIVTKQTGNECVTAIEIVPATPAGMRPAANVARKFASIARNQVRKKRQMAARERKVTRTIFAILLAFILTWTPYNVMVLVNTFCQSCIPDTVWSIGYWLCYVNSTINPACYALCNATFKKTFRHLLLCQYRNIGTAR
Method: (§1) NVS_GPCR_hM4 is a biochemical, single-readout assay that uses extracted gene-proteins from CHO in a cell-free assay. Measurements were taken 1 hour after chemical dosing in a 96-well plate.NVS_GPCR_hM4 is one of one assay component(s) measured or calculated from the NVS_GPCR_hM4 assay. It is designed to make measurements of radioligand binding, a form of binding reporter, as detected with scintillation counting signals by Filter-based radiodetection technology.Data from the assay component NVS_GPCR_hM4 was analyzed into 1 assay endpoint. This assay endpoint, NVS_GPCR_hM4, was analyzed in the positive analysis fitting direction relative to DMSO as the negative control and baseline of activity. Using a type of binding reporter, loss-of-signal activity can be used to understand changes in the binding as they relate to the gene CHRM4. Furthermore, this assay endpoint can be referred to as a primary readout, because the performed assay has only produced 1 assay endpoint. To generalize the intended target to other relatable targets, this assay endpoint is annotated to the gpcr intended target family, where the subfamily is rhodopsin-like receptor.
(§2) Binding assays used specific radioligands (tritiated, iodinated) with non-radioactive competitive displacement ligands in agonist or antagonist protocols (as indicated) and various reference compounds and inhibitors to titrate specific binding to receptors and transporters. Most enzyme assays (CYPs, kinases, phosphatases, proteases, HDACs) used recombinant protein and specific substrates (fluorescence mostly, some colorimetric and radioactive) and inhibitors, followed by a biochemical separation of substrate and product. All assays for the biochemical HTS were initially run in duplicate at a single concentration (10 uM for CYP450 assays and 25 uM for all others). […] Each assay was run with positive and negative controls, and concurrent controls on every plate. The follow-up (secondary) screen tested active chemical-pairs in concentration series, as well as a few additional assays not tested in the primary screen, some selected negative inactives, and several cases re-run in the concentration series for confirmatory purposes.

Row | SMILES | outcome
4 | COC(=O)C=C(C)OP(=O)(OC)OC | inactive
5 | CCCC1COC(Cn2cncn2)(c2ccc(Cl)cc2Cl)O1 (stereo not drawn) | inactive
6 | CN(C)C(=S)SSC(=S)N(C)C | inactive
7 | COc1ccc(C(c2ccc(OC)cc2)C(Cl)(Cl)Cl)cc1 | inactive

molecular target: human Neuropeptide Receptor Y1 (NPY1), NPY1R (gene 4886) (UniProt P25929); assay: NVS_GPCR_hNPY1: NovaScreen (NVS) G Protein-Coupled Receptor Assay for human Neuropeptide Receptor Y1 (NPY1) (AID 2283276)
Sequence (P25929 whole entry, looked up): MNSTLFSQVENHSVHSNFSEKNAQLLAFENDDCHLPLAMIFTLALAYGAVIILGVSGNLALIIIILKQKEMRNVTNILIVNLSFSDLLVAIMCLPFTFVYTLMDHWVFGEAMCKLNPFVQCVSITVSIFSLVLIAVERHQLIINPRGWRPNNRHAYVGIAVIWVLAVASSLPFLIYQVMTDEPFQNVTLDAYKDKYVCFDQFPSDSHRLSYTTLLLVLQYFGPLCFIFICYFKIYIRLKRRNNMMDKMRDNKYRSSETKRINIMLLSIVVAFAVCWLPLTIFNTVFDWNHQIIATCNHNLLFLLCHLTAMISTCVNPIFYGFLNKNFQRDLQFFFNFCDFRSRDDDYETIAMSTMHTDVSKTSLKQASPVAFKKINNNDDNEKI
Method: as §1, with “NVS_GPCR_hNPY1” for “NVS_GPCR_hM4”, “SK-N-MC” for “CHO”, “plate.NVS_GPCR_hNPY1” for “plate.NVS_GPCR_hM4”, “NVS_GPCR_hNPY1,” for “NVS_GPCR_hM4,”, “NPY1R.” for “CHRM4.”
as §2

Row | SMILES | outcome | AC50
8 | CNC(=S)S | inactive | 
9 | CN(C)C(=S)SSC(=S)N(C)C |  | 14.7 µM (active)
10 | CCCCNC(=O)OCC#CI |  | 15.9 µM (active) and 14.4 µM (active)
11 | CS/C(C)=N/OC(=O)N(C)SN(C)C(=O)O/N=C(\C)SC |  | 25 µM (active)

molecular target: human Neurokinin, NK2 Receptor, TACR2 (gene 6865) (UniProt P21452); assay: NVS_GPCR_hNK2: NovaScreen (NVS) G Protein-Coupled Receptor Assay for human Neurokinin, NK2 Receptor (AID 2283278);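 note: actives reduce bound radioligand signal relative to DMSO baseline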
Sequence (P21452 whole entry, looked up): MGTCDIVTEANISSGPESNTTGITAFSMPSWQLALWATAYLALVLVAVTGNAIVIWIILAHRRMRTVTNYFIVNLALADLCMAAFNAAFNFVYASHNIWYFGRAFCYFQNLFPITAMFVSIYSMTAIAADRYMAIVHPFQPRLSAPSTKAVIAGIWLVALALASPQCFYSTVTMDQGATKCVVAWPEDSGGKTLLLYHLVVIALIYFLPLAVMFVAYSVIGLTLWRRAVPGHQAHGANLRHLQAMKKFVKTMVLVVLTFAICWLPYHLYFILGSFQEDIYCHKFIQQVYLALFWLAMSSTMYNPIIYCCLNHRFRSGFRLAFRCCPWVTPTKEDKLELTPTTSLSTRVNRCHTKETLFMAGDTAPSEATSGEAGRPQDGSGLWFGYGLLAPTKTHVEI
Summary of the method: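 Cell-free radioligand binding using receptor protein extracted from CHO cells; readings taken 4 hours after chemical dosing by filter-based scintillation counting. Primary screen ran single concentration (25 uM) in duplicate; actives followed up in concentration series, loss-of-signal versus DMSO baseline.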

Row | SMILES | outcome
12 | Cc1ccc(-c2c(Cl)nc(C#N)n2S(=O)(=O)N(C)C)cc1 | inactive
13 | CCOC(=O)C(Cl)Cc1cc(-n2nc(C)n(C(F)F)c2=O)c(F)cc1Cl (stereo not drawn) | inactive
14 | COc1ccc(C(c2ccc(OC)cc2)C(Cl)(Cl)Cl)cc1 | inactive

molecular target: human Neurotensin Receptor (NTS), NTSR1 (gene 4923) (UniProt P30989); assay: NVS_GPCR_hNTS: NovaScreen (NVS) G Protein-Coupled Receptor Assay for human Neurotensin Receptor (NTS) (AID 2283279)
Sequence (P30989 whole entry, looked up): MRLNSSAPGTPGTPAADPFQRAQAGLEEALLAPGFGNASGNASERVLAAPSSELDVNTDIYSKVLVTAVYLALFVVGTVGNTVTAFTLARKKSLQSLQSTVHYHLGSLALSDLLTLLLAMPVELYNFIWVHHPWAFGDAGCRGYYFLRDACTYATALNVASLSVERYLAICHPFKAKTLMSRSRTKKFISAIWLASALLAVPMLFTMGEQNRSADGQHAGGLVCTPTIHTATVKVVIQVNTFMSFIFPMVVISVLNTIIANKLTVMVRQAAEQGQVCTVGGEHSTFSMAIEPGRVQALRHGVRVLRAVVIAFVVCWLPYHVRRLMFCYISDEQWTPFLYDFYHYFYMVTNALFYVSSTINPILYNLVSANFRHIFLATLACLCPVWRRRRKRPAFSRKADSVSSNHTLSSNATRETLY
Summary of the method: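 Radioligand displacement on human NTSR1 protein from CHO cells, cell-free, 1 h, filter-based scintillation counting. Primary screen at 25 uM in duplicate; hits rerun in concentration-response up to 50 uM.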

Row | SMILES | outcome
15 | C#CCOS(=O)OC1CCCCC1Oc1ccc(C(C)(C)C)cc1 (stereo not drawn) | inactive
16 | CNC(=S)S | inactive
17 | COC(=O)C(C)Oc1ccc(Oc2ccc(Cl)cc2Cl)cc1 (stereo not drawn) | inactive
18 | COc1nc(C)nc(NC(=O)NS(=O)(=O)c2ccccc2Cl)n1 | inactive

molecular target: human Opioid Receptor Delta 1 (Opiate D1), OPRD1 (gene 4985) (UniProt P41143); assay: NVS_GPCR_hOpiate_D1: NovaScreen (NVS) G Protein-Coupled Receptor Assay for human Opioid Receptor Delta 1 (Opiate D1) (AID 2283280)
Sequence (P41143 whole entry, looked up): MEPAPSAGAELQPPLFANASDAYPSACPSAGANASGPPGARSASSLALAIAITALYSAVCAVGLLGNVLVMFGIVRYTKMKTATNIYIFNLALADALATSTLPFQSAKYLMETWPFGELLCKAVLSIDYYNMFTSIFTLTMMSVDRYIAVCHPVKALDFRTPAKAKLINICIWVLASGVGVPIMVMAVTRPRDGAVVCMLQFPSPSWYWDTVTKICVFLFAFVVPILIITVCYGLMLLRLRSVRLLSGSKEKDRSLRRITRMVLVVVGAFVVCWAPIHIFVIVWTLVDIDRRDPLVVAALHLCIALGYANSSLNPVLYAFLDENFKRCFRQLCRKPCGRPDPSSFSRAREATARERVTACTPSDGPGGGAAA
Summary of the method: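 Radioligand displacement on membranes from CHO cells expressing the receptor, read by filter scintillation counting 1 h after dosing. Duplicate single-point screen at 25 uM, then concentration series for actives; loss of signal versus DMSO.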

Row | SMILES | AC50 | outcome
19 | OC(c1ccc(Cl)cc1)(c1cncnc1)c1ccccc1Cl (stereo not drawn) | 12.5 µM (active) | 
20 | CO/C=C(/C(=O)OC)c1ccccc1Oc1cc(Oc2ccccc2C#N)ncn1 | 7.95 µM (active) | inactive
21 | CCCC1COC(Cn2cncn2)(c2ccc(Cl)cc2Cl)O1 (stereo not drawn) | 2.09 µM (active) | 
22 | COc1ccc(C(c2ccc(OC)cc2)C(Cl)(Cl)Cl)cc1 |  | inactive
23 | CCOP(=S)(OCC)SCn1c(=O)oc2cc(Cl)ccc21 |  | inactive
24 | CCCCNC(=O)OCC#CI | 13.3 µM (active) | inactive

molecular target: mouse Cholecystokinin, CCK1 Receptor (CCKA), Cckar (gene 12425) (UniProt O08786); assay: NVS_GPCR_mCCKAPeripheral: NovaScreen (NVS) G Protein-Coupled Receptor Assay for mouse Cholecystokinin, CCK1 Receptor (CCKA) (AID 2283285)
Sequence (O08786 whole entry, looked up): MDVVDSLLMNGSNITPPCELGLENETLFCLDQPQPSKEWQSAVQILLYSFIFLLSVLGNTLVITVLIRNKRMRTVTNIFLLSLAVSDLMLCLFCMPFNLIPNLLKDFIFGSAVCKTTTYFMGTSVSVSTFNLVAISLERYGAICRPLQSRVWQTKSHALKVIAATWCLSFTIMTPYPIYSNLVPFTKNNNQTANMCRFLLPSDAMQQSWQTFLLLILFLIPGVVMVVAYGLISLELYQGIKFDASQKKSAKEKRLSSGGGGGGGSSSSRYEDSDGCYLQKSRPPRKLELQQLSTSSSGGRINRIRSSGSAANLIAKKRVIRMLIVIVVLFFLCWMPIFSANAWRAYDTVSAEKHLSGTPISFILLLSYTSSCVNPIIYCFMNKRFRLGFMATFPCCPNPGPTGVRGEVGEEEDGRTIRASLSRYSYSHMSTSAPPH
Summary of the method: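 Radioligand competitive displacement on mouse pancreatic membranes, 2 h incubation; filter-based scintillation counting, loss of signal versus DMSO. Single-concentration screen at 25 uM in duplicate, actives retested in concentration-response up to 50 uM.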

Row | SMILES | outcome | AC50
25 | CO/C=C(/C(=O)OC)c1ccccc1Oc1cc(Oc2ccccc2C#N)ncn1 | inactive | 
26 | C=CCC1=C(C)C(OC(=O)C2C(C=C(C)C)C2(C)C)CC1=O (stereo not drawn) |  | 25 µM (active) [middle of 4 runs]
27 | C=CCC1=C(C)[C@@H](OC(=O)[C@@H]2[C@@H](C=C(C)C)C2(C)C)CC1=O |  | 19.9 µM (active)

tested on: rabbit Platelet Activating Factor Receptor (PAF), gene 100354046; assay: NVS_GPCR_rabPAF: NovaScreen (NVS) G Protein-Coupled Receptor Assay for rabbit Platelet Activating Factor Receptor (PAF) (AID 2283287)
Summary of the method: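 Rabbit platelet membrane preparation; radioligand displacement read by filter-based scintillation counting 1 h after dosing, loss of signal versus DMSO. Primary screen in duplicate at 25 uM, actives followed up in concentration series.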

Row | SMILES | outcome | AC50
28 | Fc1ccc(Oc2ccnc3cc(Cl)cc(Cl)c23)cc1 | inactive | 
29 | CCc1nn(C)c(C(=O)NCc2ccc(C(C)(C)C)cc2)c1Cl | inactive | 
30 | CO/C=C(/C(=O)OC)c1ccccc1Oc1cc(Oc2ccccc2C#N)ncn1 |  | 13.9 µM (active) and 15.7 µM (active)
31 | CCCC1COC(Cn2cncn2)(c2ccc(Cl)cc2Cl)O1 (stereo not drawn) |  | 14.4 µM (active)
32 | CC(C)Oc1cc(-n2nc(C(C)(C)C)oc2=O)c(Cl)cc1Cl |  | 9.82 µM (active)
33 | CNC(=S)S | inactive | 
34 | COC(=O)C(C)Oc1ccc(Oc2ccc(Cl)cc2Cl)cc1 (stereo not drawn) | inactive | 
35 | CCCCC(CC)COC(=O)c1ccccc1C(=O)OCC(CC)CCCC (stereo not drawn) | inactive | 
36 | C=CCC1=C(C)[C@@H](OC(=O)[C@@H]2[C@@H](C=C(C)C)C2(C)C)CC1=O |  | 25 µM (active)
